Source: PubChem BioAssay (NCATS)
Records with an inconclusive call do not appear. A number with no mark means an inactive call. Calls follow the shape of the dose curve; as a rule, active = well fitted activation curve with a large enough effect; inconclusive = small, poorly fitted or top-dose-only effect; inactive = no such curve, though single readings can be large or run the other way.

Test: Validation screen for small molecules that induce genotoxicity in human embryonic kidney (HEK293T) cells expressing luciferase-tagged ELG1 (AID 493106); also: 0% is about no effect
Conditions: luminescence; series mostly up to 46.1 µM; activity change, positive = ELG1 induction: at the top concentration
Description: NIH Molecular Libraries Probe Production Network [MLPCN]
NIH Chemical Genomics Center [NCGC]
Assay Provider: Kyungjae Myung, NHGRI, NIH
Keywords: MLPCN, qHTS, NCGC, genotoxicity, cancer
Cancer cells divide rapidly compared to normal cells in the body. During cell division, cancer cells need to duplicate their genome by DNA replication. The failure of genome duplication leads to cancer cells' death. Therefore, inhibitors of DNA replication could specifically kill cancer cells. Based on this concept, many chemotherapeutic agents were developed and have been used to treat cancer patients. However, there are a limited number of agents available in the clinical setting, and some of those that do exist have low efficacy and severe side effects. Therefore, if we can find the compounds that effectively block DNA replication either by directly damaging DNA or by inhibiting other cellular mechanisms, the options for cancer treatment will be broadened. With this in mind, we developed a quantitative high-throughput ELG1-luciferase reporter gene assay. Since the level of human ELG1 protein is enhanced in response to genetic stresses, increases in luciferase activity can be used to identify compounds that cause genetic stress.
For genotoxicity screening, 2,000 cells in 5 uL/well were dispensed into white, solid-bottom 1536-well plates using a solenoid-based dispenser. Following transfer of 23 nL compound or DMSO vehicle by a pin tool, the plates were incubated 16 hr at 37 °C and 5% CO2. 5 ul ONE-Glo (Promega) was then added to each plate and following a 30 min incubation at room temperature, luciferase activity was quantified on a ViewLux CCD-based plate reader.

| Compound | activity change, positive = ELG1 induction |
| --- | --- |
| C[N+](C)(C)CC#CCN1CCCC1=O | -6.59% |
| CC(C)NP(=O)(NC(C)C)OP(=O)(NC(C)C)NC(C)C | -5.03% |
| O=[N+]([O-])/C=C/c1ccc2c(c1)OCO2 | -25.2% |
| NCCc1ccc(S(=O)(=O)F)cc1 | 1.96% |
| NC(=O)c1cc(N2CC2)c([N+](=O)[O-])cc1[N+](=O)[O-] | -6.08% |
| c1ccc2cc(CC3=NCCN3)ccc2c1 | -8.58% |
| CCOC(=O)c1ncn2c1[C@@H]1CCCN1C(=O)c1cc(OC)ccc1-2 | 3.07% |
| NCC(CP(=O)(O)O)c1ccc(Cl)cc1 (stereo not given) | -7.85% |
| CC(N)Cc1c[nH]c2ccc(O)cc12 (stereo not given) | -8.31% |
| CCn1cnc2c(Nc3cccc(Cl)c3)nc(N[C@@H]3CCCC[C@@H]3N)nc21 | -27% |
| O=[N+]([O-])c1cc(O)c(O)c([N+](=O)[O-])c1 | -8.37% |
| CN1CC[C@@]2(C)c3cc(O)ccc3N(C)C12 (stereo not given in full) | -3.73% |
| NC(=O)c1ccc(OCC(O)CN2CC=C(c3ccc(F)cc3)CC2)cc1 (stereo not given) | -11.1% |
| C[N+](C)(C)CCOC(=O)CBr | -6.35% |
| NCC(O)c1cc(O)c(O)cc1F (stereo not given) | -7.64% |
| C=CCN(C1=NCCN1)c1c(Cl)cccc1Cl | -3.61% |
| CN1CC[C@@]2(C)c3cc(OC(=O)Nc4ccccc4)ccc3N(C)[C@@H]12 | 0.0602% |
| COc1ccc2[nH]cc(CCN)c2c1 | -9.3% |
| CN(N=O)c1ccc(O)c(O)c1 | 1.96% |
| COc1ccc(CNC(=O)/C=C/c2ccc3[nH]cc(CCN(C)C)c3c2)cc1 | -0.301% |

| Compound | activity change, positive = ELG1 induction |
| --- | --- |
| C/C(O)=C(\C#N)C(=O)Nc1cc(Br)ccc1Br | -5.51% |
| CCCN(CCC)C1Cc2cc(OC)c(OC)cc2C1 | -9.42% |
| O=C1C=CC(=O)C=C1 | -3.85% |
| COc1cc(CC(C)N)c(OC)cc1I (stereo not given) | -7.88% |
| C[N+]1(C)CCOC(O)(c2ccc(-c3ccc(C4(O)C[N+](C)(C)CCO4)cc3)cc2)C1 (stereo not given) | -0.963% |
| CN1CCc2cccc(Cl)c2CC1 | -8.67% |
| C=CCN1CCC23c4c5ccc(O)c4O[C@H]2C(=O)CC[C@@]3(O)C1C5 (stereo not given in full) | -5.09% |
| Cc1o[nH]c(=O)c1CC(N)C(=O)O (stereo not given) | 2.92% |
| C=CCN1CC[C@]23c4c5ccc(O)c4O[C@@H]2/C(=N/N=C2\CC[C@@]4(O)C6Cc7ccc(O)c8c7[C@@]4(CCN6CC=C)[C@@H]2O8)CC[C@@]3(O)C1C5 | -2.14% |
| C#CCN[C@H](C)Cc1ccccc1 | 0.15% |
| CC(C)(C)c1cc(C=C(C#N)C#N)cc(C(C)(C)C)c1O | -20.8% |
| CCCn1c(C)c(C(=O)c2ccc3ccccc3c2)c2ccccc21 | 0.903% |
| C[C@H](Cc1ccc2c(c1)OC(C(=O)O)(C(=O)O)O2)NC[C@H](O)c1cccc(Cl)c1 | -6.02% |
| CCCN1CC[C@@H]2c3cc(O)ccc3CC[C@@H]21 | -2.41% |
| Ic1ccccc1CNC1C2CCN(CC2)C1C(c1ccccc1)c1ccccc1 (stereo not given) | -26.4% |
| CC(=O)NBr | -1.08% |
| Clc1ccc(N2CC3CCC(C2)N3)nn1 | -2.47% |
| Clc1cc(I)cc(Cl)c1NC1=NCCN1 | -9.42% |
| NC(Cc1cc(O)c(O)cc1O)C(=O)O (stereo not given) | -1.02% |
| O=C1CC[C@@]2(O)C3Cc4ccc(O)c5c4C2(CCN3CC2CC2)[C@H]1O5 (stereo not given in full) | -3.55% |
